Laboratory results taken from the supplement of paper PMC8269313.

Tested on: 4T1
Assay: % inhibition of 4T1 cell number vs DMSO control; higher = stronger growth inhibition
Settings: 1 µM, 3 days
How it was run: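 4T1-H2B-GFP mouse breast cancer cells (3000 per well, 2% FBS medium) were seeded in 96-well imaging plates on plastic, denuded lung or mCAF1 fibroblast-derived matrix, Matrigel (15 μg/mL) or 0.2% gelatin; edge wells were left unused. After 16 h, kinase inhibitors were added at 1 μM final for 3 days. Plates were formalin-fixed, DAPI-stained and imaged on an INCell Analyzer 2200, and GFP-positive nuclei were counted. Percent inhibition of cell number was calculated relative to DMSO control.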

[1] = substrate: lung fibroblast-derived matrix
[2] = substrate: mCAF1 fibroblast-derived matrix

Structure (SMILES)	% inhibition of 4T1 cell number (substrate: Matrigel) [%]	% inhibition of 4T1 cell number (substrate: gelatin) [%]	% inhibition of 4T1 cell number [1] [%]	% inhibition of 4T1 cell number [2] [%]	% inhibition of 4T1 cell number (substrate: plastic) [%]
O=S(=O)(c1c(O)c(Cl)cc(Cl)c1Cl)c1c(O)c(Cl)cc(Cl)c1Cl [p38 MAP Kinase Inhibitor IV]	-24.4	7.41	-2.09	31.2	-30.3
COc1ccc2c(c[n+](C)c3c4cc5c(cc4ccc23)OCO5)c1OC [Chelerythrine Chloride]	20	-43	4.48	8.26	-4.98
CC(C)(C)c1cc(C=C(C#N)C#N)cc(Br)c1O	46.6	-2.78	2.02	0.929	35.7
COC(=O)[C@]1(O)C[C@@H]2O[C@@]1(C)n1c3ccccc3c3c4c(c5c6ccccc6n2c5c31)C(=O)NC4 [K-252a, Nocardiopsis sp.]	87.4	91.8	2.02	98.1	91.5
COc1ccc2c(c1)/C(=C/c1cnc[nH]1)C(=O)N2	24.5	50.7	8.25	17.6	17.3
O=[N+]([O-])/C=C/c1ccc2c(c1)OCO2 [Syk Inhibitor III]	-4.15	-72.6	-12.2	-33.4	-19.4
NC(=NN=Cc1ccc(-c2cccc([N+](=O)[O-])c2)o1)N[N+](=O)[O-] [ERK Inhibitor III]	24.7	24.5	-2.29	-12.4	41.4
O=C1NC(=O)c2c1c1c3ccccc3n3c1c1c2c2ccccc2n1[C@H]1CC[C@@H]3O1	30	44.2	-1.14	29.4	87.4
